Measurements taken from PubChem BioAssay.
Activity calls are given as the source filed them.

Key:
[1] = test system: Plasmodium falciparum Sir2 (PF13_0152, Sir2A); assay: pfSir2 binders on small-molecule microarrays, primary screen, biochemical, small-molecule microarray, 635 nm fluorescence (AID 1098); conditions: small-molecule microarray binding, fluorescence 635 nm; higher = more signal;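 further: score merges spot fluorescence intensity with its signal-to-noise ratio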
[2] = small-molecule microarray binders of probe aDKK1, primary screen, biochemical, biotinylated probe, 635/667 nm fluorescence (AID 1099); conditions: higher = more signal;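 further: score merges 667nm spot fluorescence with signal to noise across triplicate slides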
[3] = small-molecule microarray binders of probe aCHRDL2, primary screen, biochemical, biotinylated probe, 635/667 nm fluorescence (AID 1100); conditions: higher = more signal
[4] = splicing luciferase reporter signal modulators, primary screen, spliceosome inhibition project, cell-based, HEK293, splice +/- reporter (AID 1101); conditions: luminescence, 24 h, higher = more signal, called active from +8 up or from −8 down;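 further: HEK293 cells carrying a splicing-competent luciferase reporter gene; test concentration not given here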
[5] = target: Fibroblast growth factor 10 (Homo sapiens) (UniProt O15520); assay: FGF10 binders on small-molecule microarrays, primary screen, biochemical, small-molecule microarray, 635 nm fluorescence (AID 1102); conditions: FGF10 binding, fluorescence 635 nm, higher = more signal
Fibroblast growth factor 10 (Homo sapiens), sequence (O15520 whole entry, looked up): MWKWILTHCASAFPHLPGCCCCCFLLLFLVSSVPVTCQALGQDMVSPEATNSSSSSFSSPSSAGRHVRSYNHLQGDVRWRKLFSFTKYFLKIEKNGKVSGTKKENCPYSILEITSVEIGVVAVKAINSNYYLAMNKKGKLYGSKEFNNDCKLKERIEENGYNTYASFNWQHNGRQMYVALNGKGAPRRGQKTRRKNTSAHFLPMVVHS

[6] = test system: glycogen synthase kinase-3 (GSK3A per assay name; protocol says GSK3B); assay: GSK3 binders on small-molecule microarrays, primary screen, biochemical, small-molecule microarray, 635 nm fluorescence, GSK3A (AID 1103); conditions: small-molecule microarray binding, fluorescence 635 nm; higher = more signal; further: the record names both GSK3A and GSK3B
[7] = target: Epidermal growth factor receptor (Homo sapiens) (UniProt P00533); assay: EGFR binders on small-molecule microarrays, primary screen, biochemical, small-molecule microarray, 635 nm fluorescence (AID 1104); conditions: EGFR binding, higher = more signal;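 further: score merges 667 nm emission intensity with spot signal to noise over triplicate slides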
Epidermal growth factor receptor (Homo sapiens), sequence (P00533 whole entry, looked up): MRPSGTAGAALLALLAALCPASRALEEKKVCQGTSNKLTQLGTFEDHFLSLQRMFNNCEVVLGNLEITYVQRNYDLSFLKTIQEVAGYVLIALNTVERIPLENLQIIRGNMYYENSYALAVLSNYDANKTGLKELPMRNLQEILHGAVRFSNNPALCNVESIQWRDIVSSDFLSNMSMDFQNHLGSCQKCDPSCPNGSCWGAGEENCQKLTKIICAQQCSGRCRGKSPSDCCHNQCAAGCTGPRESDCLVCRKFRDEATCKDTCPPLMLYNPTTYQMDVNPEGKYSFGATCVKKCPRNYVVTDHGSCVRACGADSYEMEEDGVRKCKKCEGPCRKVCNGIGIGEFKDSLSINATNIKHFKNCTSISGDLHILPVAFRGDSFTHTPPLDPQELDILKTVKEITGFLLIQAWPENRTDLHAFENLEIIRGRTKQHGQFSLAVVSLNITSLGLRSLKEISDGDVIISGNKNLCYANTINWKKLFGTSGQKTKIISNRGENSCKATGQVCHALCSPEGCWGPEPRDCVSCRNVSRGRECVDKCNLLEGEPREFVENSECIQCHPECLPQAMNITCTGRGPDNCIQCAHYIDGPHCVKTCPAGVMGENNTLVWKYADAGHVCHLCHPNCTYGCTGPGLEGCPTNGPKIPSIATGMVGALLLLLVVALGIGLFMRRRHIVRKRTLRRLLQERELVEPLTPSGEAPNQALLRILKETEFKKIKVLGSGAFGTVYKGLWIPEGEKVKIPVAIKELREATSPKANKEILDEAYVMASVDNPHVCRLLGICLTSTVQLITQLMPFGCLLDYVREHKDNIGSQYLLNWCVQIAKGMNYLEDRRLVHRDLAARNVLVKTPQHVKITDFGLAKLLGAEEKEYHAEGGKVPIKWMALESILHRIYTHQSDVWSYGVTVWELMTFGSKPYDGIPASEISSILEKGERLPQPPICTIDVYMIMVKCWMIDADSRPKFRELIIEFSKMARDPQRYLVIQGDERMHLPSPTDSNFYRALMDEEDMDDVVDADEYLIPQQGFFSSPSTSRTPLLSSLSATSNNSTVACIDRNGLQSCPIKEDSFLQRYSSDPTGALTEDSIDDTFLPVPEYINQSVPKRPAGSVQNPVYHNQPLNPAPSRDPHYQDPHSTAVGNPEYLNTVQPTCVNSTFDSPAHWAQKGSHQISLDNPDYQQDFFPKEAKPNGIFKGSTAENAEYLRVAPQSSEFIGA

[8] = target: Follistatin-related protein 3 (Homo sapiens) (UniProt O95633); assay: FSTL3 binders on small-molecule microarrays, primary screen, biochemical, small-molecule microarray, 635 nm fluorescence (AID 1105); conditions: FSTL3 binding, higher = more signal;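 further: score merges emission near 667 nm and signal to noise per printed spot across three slides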
Follistatin-related protein 3 (Homo sapiens), sequence (O95633 whole entry, looked up): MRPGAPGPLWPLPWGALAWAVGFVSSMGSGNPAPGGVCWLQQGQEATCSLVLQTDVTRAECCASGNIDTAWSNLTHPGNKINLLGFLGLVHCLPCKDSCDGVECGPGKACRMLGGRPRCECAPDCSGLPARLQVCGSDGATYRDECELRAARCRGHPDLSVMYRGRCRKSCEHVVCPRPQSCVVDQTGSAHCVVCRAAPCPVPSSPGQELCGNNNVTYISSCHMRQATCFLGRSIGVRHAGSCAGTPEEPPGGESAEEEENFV

[9] = target: Dickkopf-related protein 1 (Homo sapiens) (UniProt O94907); assay: DKK1 binders on small-molecule microarrays, primary screen, biochemical, small-molecule microarray, 635 nm fluorescence scan (AID 1106); conditions: DKK1 binding, higher = more signal;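 further: score merges emission near 667 nm with signal to noise over three replicate slides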
Dickkopf-related protein 1 (Homo sapiens), sequence (O94907 whole entry, looked up): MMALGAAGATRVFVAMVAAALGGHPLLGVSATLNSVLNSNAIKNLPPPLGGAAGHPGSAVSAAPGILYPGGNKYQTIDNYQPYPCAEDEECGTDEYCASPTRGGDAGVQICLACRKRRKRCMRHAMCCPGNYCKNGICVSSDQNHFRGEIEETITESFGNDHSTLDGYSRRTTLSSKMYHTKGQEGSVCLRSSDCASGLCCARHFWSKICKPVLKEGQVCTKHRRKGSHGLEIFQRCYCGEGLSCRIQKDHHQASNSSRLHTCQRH

[10] = test system: Inhibin beta A chain (activin A); assay: INHBA (activin A) binders on microarrays, primary screen, biochemical, small-molecule microarray, 635 nm fluorescence scan (AID 1107); conditions: small-molecule microarray binding, higher = more signal;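 further: mouse activin A protein probed at 4.33 µg/mL on printed slides; score merges bound-protein fluorescence near 667 nm with spot signal-to-noise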
[11] = test system: Human papillomavirus type 1a protein E7 (residues 44-93); assay: HPV1a E7 fragment binders on microarrays, primary screen, biochemical, small-molecule microarray, residues 44-93, 635 nm fluorescence (AID 1108); conditions: small-molecule microarray binding, fluorescence 635 nm; higher = more signal;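 further: E7 fragment applied at 1 µg/mL in TBST for 1 h at 4 C; score combines spot fluorescence with its signal to noise ratio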
[12] = modulators of HCV replicon luciferase signal, primary screen, HCV replication inhibitor project, Huh7 cells, luciferase reporter (AID 1109); conditions: 48 h, higher = more signal;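 further: huh7 hepatoma cells harbouring a luciferase neomycin HCV replicon reporter; luciferase luminescence as measure of HCV replicon replication; test concentration not given here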
[13] = target: Left-right determination factor 2 (Homo sapiens) (UniProt O00292); assay: LEFTY2 binders on small-molecule microarrays, primary screen, biochemical, small-molecule microarray, 635 nm fluorescence scan (AID 1110); conditions: LEFTY2 binding, higher = more signal
Left-right determination factor 2 (Homo sapiens), sequence (O00292 whole entry, looked up): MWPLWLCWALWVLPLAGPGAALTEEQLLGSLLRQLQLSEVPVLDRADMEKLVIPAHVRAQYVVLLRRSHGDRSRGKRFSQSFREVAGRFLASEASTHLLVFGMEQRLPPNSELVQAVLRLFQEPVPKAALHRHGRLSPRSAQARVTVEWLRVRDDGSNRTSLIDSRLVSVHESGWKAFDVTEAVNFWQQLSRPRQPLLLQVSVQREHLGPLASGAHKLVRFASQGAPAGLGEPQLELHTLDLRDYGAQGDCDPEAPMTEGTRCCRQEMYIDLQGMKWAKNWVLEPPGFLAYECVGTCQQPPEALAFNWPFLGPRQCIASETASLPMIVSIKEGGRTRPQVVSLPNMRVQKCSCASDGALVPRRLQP

[14] = target: Calmodulin-1 (Homo sapiens) (UniProt P0DP23); assay: CALM1 binders on microarrays, EGTA buffer, profiling panel, biochemical, small-molecule microarray, Cy5-labelled CALM1 (AID 1111); conditions: Cy5-CALM1 binding fluorescence, higher = more signal;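 further: labelled calmodulin applied in Tris saline Tween buffer holding calcium plus EGTA and DTT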
[15] = target: Calmodulin-1 (Homo sapiens) (UniProt P0DP23); assay: calcium-bound CALM1 binders on microarrays, profiling panel, artefact control for SMM control-protein annotation, biochemical, small-molecule microarray, Cy5-labelled CALM1, plus calcium (AID 1112); conditions: Cy5-CALM1 binding fluorescence, higher = more signal;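 further: score merges spot fluorescence with signal to noise from triplicate slides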
[16] = small-molecule microarray binders of probe aWnt5a, primary screen, biochemical, biotinylated probe, 635/667 nm fluorescence (AID 1113); conditions: higher = more signal;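 further: score merges 667 nm fluorescence intensity with signal-to-noise per printed feature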
[17] = small-molecule microarray binders of probe aShh, primary screen, biochemical, biotinylated probe, 635/667 nm fluorescence (AID 1114); conditions: higher = more signal;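 further: probe is biotin-labelled aShh protein from a stem cell growth factor screen; measures binding of labelled protein to compounds printed on the slide; score merges feature fluorescence at 667 nm with signal-to-noise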
[18] = small-molecule microarray binders of probe aNog, primary screen, biochemical, biotinylated probe, 635/667 nm fluorescence (AID 1115); conditions: higher = more signal;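 further: probe is biotinylated aNog protein used at 0.15 µg/mL for 1 h at 4 C; z-score combines 667 nm fluorescence of each spot with its signal to noise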
[19] = target: Torsin-1A-interacting protein 1 (Homo sapiens) (UniProt Q5JTV8); assay: LAP1 binders from COS7 cell lysate, primary screen, small-molecule microarray, 635/667 nm fluorescence (AID 1116); conditions: COS7-hLAP1 lysate binding, 635 nm fluorescence, higher = more signal
Torsin-1A-interacting protein 1 (Homo sapiens), sequence (Q5JTV8 whole entry, looked up): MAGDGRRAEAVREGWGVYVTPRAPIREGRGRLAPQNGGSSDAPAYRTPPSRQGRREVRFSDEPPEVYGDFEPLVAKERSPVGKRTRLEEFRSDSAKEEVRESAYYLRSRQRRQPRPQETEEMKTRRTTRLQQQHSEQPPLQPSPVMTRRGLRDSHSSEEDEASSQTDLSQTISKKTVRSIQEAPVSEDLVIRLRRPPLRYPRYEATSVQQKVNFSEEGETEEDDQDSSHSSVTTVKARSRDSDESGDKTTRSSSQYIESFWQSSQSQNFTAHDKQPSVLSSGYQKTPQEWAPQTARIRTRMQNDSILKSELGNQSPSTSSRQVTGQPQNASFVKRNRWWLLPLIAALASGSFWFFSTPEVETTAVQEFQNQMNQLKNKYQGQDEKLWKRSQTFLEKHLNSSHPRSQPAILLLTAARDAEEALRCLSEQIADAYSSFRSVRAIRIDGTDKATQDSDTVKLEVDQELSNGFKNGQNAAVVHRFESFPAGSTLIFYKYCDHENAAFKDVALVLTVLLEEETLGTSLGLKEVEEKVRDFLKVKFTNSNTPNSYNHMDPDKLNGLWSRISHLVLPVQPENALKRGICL

[20] = target: Alpha-bungarotoxin (Bungarus multicinctus) (UniProt P60615); assay: alpha-bungarotoxin binders on microarray, profiling panel, artefact control for SMM control protein annotation, biochemical, small-molecule microarray, Alexa647 label, 635/667 nm fluorescence (AID 1117); conditions: alpha-BTX-A647 binding fluorescence, higher = more signal
Alpha-bungarotoxin (Bungarus multicinctus), sequence (P60615 whole entry, looked up): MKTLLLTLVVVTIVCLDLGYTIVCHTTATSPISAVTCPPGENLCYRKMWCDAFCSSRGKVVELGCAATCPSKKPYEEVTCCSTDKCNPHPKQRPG

Row | SMILES | composite z-score [1] | composite z-score [2] | composite z-score [3] | z-score [4] | composite z-score [5] | composite z-score [6] | composite z-score [7] | composite z-score [8] | composite z-score [9] | composite z-score [10] | composite z-score [11] | z-score [12] | composite z-score [13] | composite z-score [14] | composite z-score [15] | composite z-score [16] | composite z-score [17] | composite z-score [18] | composite z-score [19] | composite z-score [20]
1 | C[N+](C)(C)CCCC[C@@H]1NC(=O)[C@H]2C[C@@H](C(=O)NCCCCCCN)[C@@H](c3cccc(OCCO)c3)N2C1=O | 1.56 | 1.82 | 0.984 | -0.481 (inactive) | 1.17 | 1.33 | 0.717 | 1.28 | 1.27 | 1.63 | 1.4 | 0.347 | 1.39 | 1.11 | 1.13 | 0.469 | 0.705 | 2.31 | 1.21 | 0.995
2 | CCCCC(=C=CC[C@H](O)c1ccccc1OCCO)C[C@H](O)c1ccccn1 | 1.36 | -0.127 | 0.211 | -0.471 (inactive) | 0.551 | -0.251 | 0.324 | 0.549 | -0.0601 | 1.54 | 0.0797 | -0.619 | 0.377 | -0.0455 | -0.351 | -0.126 | -0.0769 | -0.388 | 0.934 | 0.697
3 | COC(=O)c1ccc(OC)c(/C=C\CC(CCc2ccccc2)OC(C)=O)c1 (stereo not given) | -0.388 | -0.493 | -0.101 | -0.101 (inactive) | -0.614 | -0.0629 | -0.309 | 0.21 | 0.239 | 1.53 | -0.498 | -1.1 | -0.274 | -0.42 | -0.134 | -0.152 | -0.214 | -0.192 | -0.343 | 0.516
4 | COCCOC(=O)N1C(=O)[C@@]2(c3cc(C#CCC(C(=O)OC)C(=O)OC)ccc31)[C@H](C(=O)N1CCCCCCC1)[C@H]1C(=O)O[C@H](c3ccccc3)[C@H](c3ccccc3)N1[C@@H]2c1ccc(O)cc1 | 1.36 | 1.7 | 1.41 | 0.0931 (inactive) | 1.2 | 1.3 | 0.783 | 1.45 | 1.07 | 1.63 | 1.37 | -0.586 | 0.485 | 1.1 | 0.624 | 0.244 | -0.0422 | 2.33 | 0.166 | 1.3
5 | COCCOC(=O)N1C(=O)[C@@]2(c3cc(C#CC4(O)CCCCCC4)ccc31)[C@H](C(=O)NC[C@H](O)c1ccccc1)[C@H]1C(=O)O[C@H](c3ccccc3)[C@H](c3ccccc3)N1[C@@H]2c1ccc(OCCO)cc1 | 0.971 | -0.0726 | -0.0689 | -1.15 (inactive) | 0.68 | 0.673 | 0.429 | 0.834 | 0.348 | 0.193 | 1.38 | -1.73 | 0.358 | 0.7 | 0.383 | -0.282 | -0.638 | 0.14 | 0.394 | 0.598
6 | CC1CC/C=C\[C@H]2OC34C=CCN(c5ccc(Cl)cc5)C(=O)[C@H]3N(C(CO)C(C)C)C(=O)[C@]4(C)C2C(=O)O1 (stereo not given in full) | 1.86 | -0.0977 | 0.281 | 0.323 (inactive) | -0.0355 | -0.364 | -0.799 | -0.786 | -0.717 | 0.813 | -0.806 | -0.392 | -1.22 | -0.505 | 0.0376 | -0.152 | -0.154 | -0.679 | 0.184 | -0.59
7 | [N-]=[N+]=NCc1ccccc1[C@H]1OC(c2ccc(OCCCO)cc2)=N[C@@]1(Cc1ccccc1N=[N+]=[N-])C(=O)NCCN1CCOCC1 | 0.879 | 0.901 | 1.15 | -0.44 (inactive) | 1.26 | 1.3 | 0.558 | 1.32 | 0.136 | 0.511 | 1.05 | -2.34 | 0.528 | 1.19 | 0.305 | 0.16 | 0.432 | 2.06 | 1.79 | 1.45
8 | COc1cc2c(cc1OC)CN(C(=O)[C@@H]1[C@H]3C(=O)O[C@H](c4ccccc4)[C@H](c4ccccc4)N3[C@H](c3ccc(O)cc3)[C@@]13C(=O)Nc1ccc(C#CCNC(N)=O)cc13)CC2 | 0.55 | -0.053 | 0.0095 | -0.256 (inactive) | 0.641 | -0.566 | 0.0967 | 0.694 | -0.162 | 0.849 | 0.762 | -0.126 | 0.382 | 0.186 | -0.0936 | -0.0367 | 0.0062 | -0.115 | 0.0623 | 0.469
9 | NC(=O)NCC#Cc1ccc2c(c1)[C@]1(C(=O)N2)[C@H](c2ccc(OCCO)cc2)N2[C@H](c3ccccc3)[C@H](c3ccccc3)OC(=O)[C@H]2[C@@H]1C(=O)N1CCN(c2ncccn2)CC1 | 0.664 | -0.356 | -0.417 | -0.115 (inactive) | 0.621 | 0.0283 | 0.231 | 0.232 | 0.209 | 1.29 | 0.833 | -0.488 | 0.259 | 0.362 | 0.492 | -0.0977 | 0.156 | 0.042 | 0.655 | 1.21
10 | COC(=O)C(CC#Cc1ccc2c(c1)[C@]1(C(=O)N2)[C@H](C(=O)N2CCc3cc(OC)c(OC)cc3C2)[C@H]2C(=O)O[C@H](c3ccccc3)[C@H](c3ccccc3)N2[C@@H]1c1ccc(O)cc1)C(=O)OC | 1.06 | 0.432 | 0.417 | 0.362 (inactive) | 1.4 | 1.35 | 0.919 | 1.43 | 1.71 | -0.227 | 1.27 | -1.06 | 1.35 | 1.35 | 0.537 | -0.0303 | 0.529 | -0.491 | 0.908 | 1.12
11 | C=CCOc1ccc([C@@H]2CC=C(C(=O)OCC)[C@H](c3cccc(Br)c3)N2S(=O)(=O)c2ccc(C)cc2)cc1 | 0.251 | 0.735 | 1.04 | -0.776 (inactive) | 0.248 | -1.11 | -0.0936 | 0.167 | 0.644 | 1.46 | -1.07 | -1.12 | 0.179 | 1.95 | 0.943 | -0.0944 | -0.107 | -0.54 | 0.644 | 1.2
